# Source: PubChem BioAssay (NCATS)
# Several values for one entry are separate records, joined by “and”; a condition that tells them apart may be missing. Identical values can stand only once. Inconclusive results are not listed. Entries that show only a call come without a potency. A structure can be active in one record and inactive in another. Activity calls are given as the source filed them. Unless noted, the call rests on the fitted dose curve; in most records, active means well fitted curve in the direction sought with a large enough effect; inconclusive means small, poorly fitted or top-dose-only effect, or another doubt; inactive means no such curve, though single readings can be large; an effect the other way counts as inactive or inconclusive.
# Tests used:
# [1] = NS1 protein of Zika virus - qHTS assay to identify small molecule inhibitors in human HEK 293 cells (AID 1347053); further: nearly all actives have a fitted effect of over 55% in size; further: potency means the concentration at half of the fitted maximal effect
# In short: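 HEK 293; 20 h pre-culture, 37 C/5% CO2; cpd 1 h pre-infection; ZIKV MR766, MOI = 0.5, 24 h, 37 C; TR-FRET NS1 readout (two anti-NS1 Abs); norm. to no-virus vs infected.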
# [2] = target: T1, Tyrosine-protein phosphatase non-receptor type substrate 1 (Homo sapiens) + Leukocyte surface antigen CD47 (Homo sapiens) (UniProt P78324+Q08722); experiment: CD47-SIRPalpha protein protein interaction - LANCE assay qHTS validation (AID 1347057; active means well fitted curve in the direction sought with a large enough effect in the signal ratio, with a control signal flat, not every such curve was filed as active; the % refers to the signal ratio; further: series mostly up to about 38 µM)
# T1 sequence (P78324 whole entry, looked up): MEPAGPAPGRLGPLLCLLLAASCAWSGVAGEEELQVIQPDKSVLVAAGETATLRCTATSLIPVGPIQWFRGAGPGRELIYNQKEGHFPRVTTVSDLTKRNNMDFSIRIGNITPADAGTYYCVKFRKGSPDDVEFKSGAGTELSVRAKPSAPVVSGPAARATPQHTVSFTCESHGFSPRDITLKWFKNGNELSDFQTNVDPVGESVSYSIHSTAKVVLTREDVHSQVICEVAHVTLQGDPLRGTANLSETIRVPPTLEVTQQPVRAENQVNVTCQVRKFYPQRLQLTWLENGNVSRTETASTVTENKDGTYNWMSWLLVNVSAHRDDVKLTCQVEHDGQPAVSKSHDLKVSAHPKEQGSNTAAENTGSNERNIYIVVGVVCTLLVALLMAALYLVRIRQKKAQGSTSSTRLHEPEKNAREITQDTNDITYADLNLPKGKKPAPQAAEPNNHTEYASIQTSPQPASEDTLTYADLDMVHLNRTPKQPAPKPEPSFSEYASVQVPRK
# T1 sequence (Q08722 whole entry, looked up): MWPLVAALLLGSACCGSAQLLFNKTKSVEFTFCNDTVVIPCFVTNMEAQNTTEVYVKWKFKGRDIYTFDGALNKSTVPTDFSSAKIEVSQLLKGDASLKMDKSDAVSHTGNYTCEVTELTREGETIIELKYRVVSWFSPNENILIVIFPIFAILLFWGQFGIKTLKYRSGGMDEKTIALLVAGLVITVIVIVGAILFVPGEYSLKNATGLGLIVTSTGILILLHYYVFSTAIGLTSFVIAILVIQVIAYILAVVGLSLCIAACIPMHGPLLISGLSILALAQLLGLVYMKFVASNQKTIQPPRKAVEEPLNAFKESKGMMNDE
# In short: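 First, His-tagged CD47 and Eu-labelled anti-His antibody met the compound for 30 min; next, site-specifically biotinylated SIRPalpha was added for 30 min; finally streptavidin-APC was added before reading the TR-FRET ratio.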
# [3] = target: T1, Tyrosine-protein phosphatase non-receptor type substrate 1 (Homo sapiens) + Leukocyte surface antigen CD47 (Homo sapiens); experiment: CD47-SIRPalpha protein protein interaction - HTRF assay qHTS validation (AID 1347058; active means well fitted curve in the direction sought with a large enough effect in the signal ratio, not every such curve was filed as active; the % refers to the signal ratio;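 further: recombinant soluble extracellular CD47 with His tag and biotinylated SIRPalpha domains; series mostly up to about 38 µM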)
# In short: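 TR-FRET read (Ch1/Ch2 ratio) of soluble extracellular CD47 and Avi-biotinylated SIRPalpha domains in PBS pH 7.4 with 0.05% IGEPAL; 7-point compound titration. Sequential 30 min room-temperature steps; non-biotinylated SIRPalpha as control inhibitor.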
# [4] = target: T1, Tyrosine-protein phosphatase non-receptor type substrate 1 (Homo sapiens) + Leukocyte surface antigen CD47 (Homo sapiens); experiment: CD47-SIRPalpha protein protein interaction - Alpha assay qHTS validation (AID 1347059);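 further: bead proximity luminescence from CD47 binding SIRPalpha after compound preincubation with SIRPalpha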
# In short: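 Binding is measured by AlphaScreen proximity: Ni-NTA acceptor beads capture His-CD47, streptavidin donor beads capture biotin-SIRPalpha. Each of three additions (SIRPalpha with compound, CD47, beads) incubates 30 min at room temperature protected from light.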
# [5] = qHTS of pediatric cancer cell lines to identify multiple opportunities for drug repurposing: Primary screen for TC32 cells (AID 1347089); further: nearly all actives have a fitted effect of over 60% in size; further: potency means the concentration at half of the fitted maximal effect
# In short: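 In the primary qHTS, MIPE compounds were tested at 11 concentrations (0.78 nM to 46 µM) and NPC compounds at 8 (0.59 nM to 46 µM) on TC32 cells for 48 h. CellTiter-Glo luminescence gave viability.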
# [6] = qHTS of pediatric cancer cell lines to identify multiple opportunities for drug repurposing: Primary screen for DAOY cells (AID 1347090); further: nearly all actives have a fitted effect of over 55% in size; further: potency means the concentration at half of the fitted maximal effect
# In short: (§1)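 Cell viability, CellTiter-Glo luminescence; 500-1,000 cells/well, 8- or 11-point titration, 48 h compound exposure at 37 degrees C, 5% CO2. Controls: DMSO neutral, bortezomib 2.3 µM final as positive.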
# [7] = qHTS of pediatric cancer cell lines to identify multiple opportunities for drug repurposing: Primary screen for A673 cells (AID 1347092); further: nearly all actives have a fitted effect of over 45% in size; further: potency means the concentration at half of the fitted maximal effect
# In short: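 48 h compound exposure, A673, 500-1,000 cells/well, 37 degrees C/5% CO2. MIPE: 11-point, 0.78 nM-46 µM; NPC: 8-point, 0.59 nM-46 µM (final). Readout CellTiter-Glo luminescence after 15 min RT.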
# [8] = qHTS of pediatric cancer cell lines to identify multiple opportunities for drug repurposing: Primary screen for SK-N-MC cells (AID 1347093); further: potency means the concentration at half of the fitted maximal effect
# In short: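 Metabolically active cells were quantified by ATP-dependent luminescence (CellTiter-Glo, 15 min at room temperature) following 48 h treatment. Cells had been plated at 500-1,000 per well and settled for 5 h beforehand.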
# [9] = qHTS of pediatric cancer cell lines to identify multiple opportunities for drug repurposing: Primary screen for NB-EBc1 cells (AID 1347095); further: potency means the concentration at half of the fitted maximal effect
# In short: (§2)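 Cells seeded at 500-1,000 cells/well in growth media, rested 5 hours at 37 degrees C, 5% CO2, then dosed; MIPE compounds at 11-point (from 0.78 nM) and NPC at 8-point (from 0.59 nM) final concentrations. Viability by CellTiter-Glo luminescence after 48 hours.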
# [10] = qHTS of pediatric cancer cell lines to identify multiple opportunities for drug repurposing: Primary screen for Saos-2 cells (AID 1347097); further: nearly all actives have a fitted effect of over 40% in size; further: potency means the concentration at half of the fitted maximal effect
# In short: as §2
# [11] = qHTS of pediatric cancer cell lines to identify multiple opportunities for drug repurposing: Primary screen for SK-N-SH cells (AID 1347098); further: nearly all actives have a fitted effect of over 65% in size; further: potency means the concentration at half of the fitted maximal effect
# In short: (§3)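 Cells (500-1,000/well) rested 5 h, then received compounds for 48 h; metabolically active cells were measured by CellTiter-Glo luminescence. Final concentrations spanned up to 46 µM (MIPE, 11-point) or 0.59 nM-46 µM (NPC, 8-point) in primary screens, 11-point in follow-ups.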
# [12] = qHTS of pediatric cancer cell lines to identify multiple opportunities for drug repurposing: Primary screen for NB1643 cells (AID 1347099); further: nearly all actives have a fitted effect of over 50% in size; further: potency means the concentration at half of the fitted maximal effect
# In short: as §2
# [13] = qHTS of pediatric cancer cell lines to identify multiple opportunities for drug repurposing: Primary screen for LAN-5 cells (AID 1347100); further: potency means the concentration at half of the fitted maximal effect
# In short: as §3
# [14] = qHTS of pediatric cancer cell lines to identify multiple opportunities for drug repurposing: Primary screen for SJ-GBM2 cells (AID 1347091); further: potency means the concentration at half of the fitted maximal effect
# In short: as §1
# [15] = qHTS of pediatric cancer cell lines to identify multiple opportunities for drug repurposing: Primary screen for BT-37 cells (AID 1347094); further: potency means the concentration at half of the fitted maximal effect
# In short: as §2
# [16] = qHTS of pediatric cancer cell lines to identify multiple opportunities for drug repurposing: Primary screen for U-2 OS cells (AID 1347096); further: nearly all actives have a fitted effect of over 50% in size; further: potency means the concentration at half of the fitted maximal effect
# In short: as §3
SMILES,Potency [1],outcome [2],outcome [3],Potency [4],Potency [5],Potency [6],Potency [7],Potency [8],Potency [9],Potency [10],Potency [11],Potency [12],Potency [13],Potency [14],Potency [15],Potency [16]
Cc1cc(Cl)ccc1OCCCC(=O)NO,inactive,inactive,inactive,inactive,5.23 µM (active),9350 nM (active),2.96 µM (active),2.09 µM (active),4.69 µM (active),11.8 µM (active),19.2 µM (active),4.18 µM (active),2.64 µM (active),,,
N=C(N=C(N)N)N1CCOCC1,inactive,,,,inactive,inactive,inactive,,inactive,inactive,,inactive,,inactive,inactive,
CCCCCCCCCCCCCCCCCCCCCCO,inactive,,,,inactive,inactive,inactive,inactive,inactive,inactive,,inactive,,inactive,inactive,inactive
CCOc1cc(CC(=O)N[C@@H](CC(C)C)c2ccccc2N2CCCCC2)ccc1C(=O)O,inactive,,,,inactive,inactive,inactive,4.69 µM (active),inactive,inactive,inactive,,inactive,inactive,inactive,inactive
COc1cc(OC)c(C(=O)CCCN2CCCC2)c(OC)c1,inactive,,,,inactive,inactive,inactive,inactive,inactive,inactive,inactive,inactive,inactive,inactive,inactive,inactive
Nc1cccc2c1CN(C1CCC(=O)NC1=O)C2=O (configuration not stated),inactive,,,,inactive,inactive,,inactive,inactive,inactive,inactive,inactive,,inactive,inactive,inactive
CC(C)[C@H](N)C(=O)OCCOCn1cnc2c(=O)[nH]c(N)nc21,inactive,,,,inactive,inactive,inactive,inactive,inactive,inactive,inactive,inactive,inactive,inactive,inactive,inactive
CCCCC(CC)COC(=O)C(C#N)=C(c1ccccc1)c1ccccc1 (configuration not stated),inactive and 23.5 µM (active),,,,inactive,inactive,inactive,16.8 µM (active) and 7.43 µM (active),inactive,inactive,,,,inactive,inactive,inactive
CN(C)c1ccc2nc3ccc(=[N+](C)C)cc-3sc2c1,inactive,,,,16.5 µM (active) and 21 µM (active),2.35 µM (active) and 6.68 µM (active),9.35 µM (active) and 8.41 µM (active),1.18 µM (active) and 1.19 µM (active),2.09 µM (active) and 2.66 µM (active),1.48 µM (active) and 2.66 µM (active),3.41 µM (active) and 5.45 µM (active),10.6 µM (active),,3.32 µM (active) and 2.66 µM (active),19.3 µM (active) and 15.5 µM (active),10.6 µM (active)
CN(C)CCc1c[nH]c2ccc(Cn3cncn3)cc12,inactive,,,,inactive,inactive,inactive,inactive,,11.8 µM (active),inactive,inactive,inactive,inactive,19.3 µM (active),
CC(=O)Nc1ccc(O)cc1,inactive,,,,inactive,inactive,inactive,inactive,inactive,inactive,inactive,inactive,inactive,inactive,inactive,inactive
c1ccc2[nH]c(-c3cscn3)nc2c1,inactive,,,,inactive,inactive,inactive,,inactive,inactive,inactive,inactive,,inactive,inactive,inactive
O=C(NCCO[N+](=O)[O-])c1cccnc1,inactive,,,,inactive,inactive,inactive,,,inactive,inactive,,inactive,inactive,inactive,
CCN(CC)CCOc1ccc(Nc2ncc3cc(-c4c(Cl)cccc4Cl)c(=O)n(C)c3n2)cc1,0.166 µM (active),inactive,,inactive,6.58 µM (active),187 nM (active),0.118 µM (active),0.105 µM (active),,0.296 µM (active),0.242 µM (active),3.72 µM (active),1.05 µM (active),418 nM (active),6.11 µM (active),
CC(C)C[C@H](NC(=O)[C@H](Cc1ccccc1)NC(=O)c1cnccn1)B(O)O,0.0332 µM (active),,,,0.0836 µM (active),29.6 nM (active),,0.006 µM (active),0.0376 µM (active),0.469 µM (active),0.0429 µM (active),0.0299 µM (active),0.0166 µM (active),26.6 nM (active),0.0347 µM (active),0.0422 µM (active)
Cc1nc(-c2ccc(OCC(C)C)c(C#N)c2)sc1C(=O)O,inactive,,,,inactive,inactive,inactive,,inactive,inactive,inactive,inactive,inactive,inactive,inactive,inactive
CN1CCC(=C2c3ccccc3CCc3sccc32)CC1,inactive,,,,inactive,inactive,,29.6 µM (active),,inactive,13.6 µM (active),,inactive,inactive,,inactive
Cc1cc(=O)oc2cc(O)ccc12,inactive,,,,inactive,inactive,,inactive,inactive,inactive,inactive,inactive,inactive,,inactive,inactive
NS(=O)(=O)c1cc(C(=O)O)c(NCc2ccco2)cc1Cl,inactive,,,,inactive,inactive,inactive,inactive,inactive,inactive,inactive,inactive,inactive,,inactive,
CN(C)C(=O)COC(=O)Cc1ccc(OC(=O)c2ccc(N=C(N)N)cc2)cc1,inactive,,,,inactive,inactive,,,,inactive,inactive,inactive,inactive,inactive,inactive,

SMILES,Potency [1],outcome [2],outcome [3],Potency [4],Potency [5],Potency [6],Potency [7],Potency [8],Potency [9],Potency [10],Potency [11],Potency [12],Potency [13],Potency [14],Potency [15],Potency [16]
CNC[C@@H](O)[C@@H](O)[C@H](O)[C@H](O)CO,inactive,,,,inactive,inactive,inactive,23.5 µM (active),,inactive,inactive,inactive,inactive,,inactive,
CC1=C(C(=O)O)N2C(=O)[C@@H](NC(=O)[C@H](N)C3=CCC=CC3)[C@H]2SC1,inactive,,,,inactive,inactive,inactive,inactive,inactive,inactive,inactive,inactive,inactive,,inactive,inactive
CN(C)[C@@H](CCOc1cccc2ccccc12)c1ccccc1,inactive,,,,inactive,inactive,inactive,23.5 µM (active),inactive,26.4 µM (active),inactive,inactive,,,,inactive
CC(C)Oc1ccc2c(=O)c(-c3ccccc3)coc2c1,inactive,,,,inactive,inactive,,inactive,inactive,inactive,inactive,inactive,inactive,,inactive,inactive
NC(=O)Cc1cccc(C(=O)c2ccccc2)c1N,inactive,,,,inactive,inactive,inactive,inactive,,inactive,inactive,inactive,inactive,,inactive,inactive
CS(=O)(=O)OCCCCOS(C)(=O)=O,inactive,,,,inactive,inactive,inactive,,,,inactive,inactive,inactive,,inactive,inactive
Clc1ccc(C(Cn2ccnc2)OCc2ccsc2Cl)c(Cl)c1 (configuration not stated),inactive,,,,inactive,inactive,23.5 µM (active),2.66 µM (active),,,inactive,11.9 µM (active),,,0.001 µM (active),inactive
CN(c1nccc(=O)[nH]1)C1CCN(c2nc3ccccc3n2Cc2ccc(F)cc2)CC1,inactive,,,,inactive,inactive,inactive,2.64 µM (active),inactive,inactive,inactive,,,,inactive,inactive
CC1=C(C)C(=O)C(C(CCCCCC(=O)O)c2ccccc2)=C(C)C1=O (configuration not stated),inactive,,,,inactive,inactive,,inactive,inactive,inactive,inactive,,inactive,inactive,inactive,
CCCc1cc(=O)[nH]c(=S)[nH]1,inactive,,,,inactive,inactive,,,,inactive,inactive,inactive,,,inactive,
Cc1nccn1CC1CCc2c(c3ccccc3n2C)C1=O (configuration not stated),inactive,,,,inactive,inactive,,inactive,inactive,,inactive,,,,inactive,inactive
N[C@@H](Cc1cc(I)c(Oc2cc(I)c(O)c(I)c2)c(I)c1)C(=O)O,inactive,,,,inactive,inactive,inactive,inactive,,inactive,inactive,inactive,,,inactive,inactive
COc1cc(C(C)=O)ccc1OCCCN1CCC(c2noc3cc(F)ccc23)CC1,inactive,,,,inactive,inactive,inactive,inactive,,inactive,inactive,inactive,inactive,,,inactive
N=C(N)c1ccc2cc(OC(=O)c3ccc(N=C(N)N)cc3)ccc2c1,inactive,,,,inactive,inactive,inactive,inactive,inactive,inactive,inactive,inactive,inactive,,inactive,inactive
COC(=O)C1=C(C)NC(C)=C(C(=O)OCCCN2CCC(c3ccccc3)(c3ccccc3)CC2)C1c1cccc([N+](=O)[O-])c1 (configuration not stated),inactive,,,,inactive,inactive,,23.7 µM (active),inactive,,15.4 µM (active),inactive,inactive,inactive,inactive,
Clc1ccc(C(Cn2ccnc2)OCc2ccc(Sc3ccccc3)cc2)c(Cl)c1 (configuration not stated),inactive,,,,inactive,inactive,,,inactive,,inactive,,,inactive,inactive,inactive
COc1c(O)cc2c(c1O)[C@@H]1O[C@H](CO)[C@@H](O)[C@H](O)[C@H]1OC2=O,inactive,,,,inactive,inactive,inactive,inactive,inactive,,inactive,inactive,inactive,,inactive,
Cc1ccc(C)c(OCCCC(C)(C)C(=O)O)c1,inactive,,,,inactive,inactive,,,inactive,inactive,inactive,,,,inactive,inactive
CC(=O)NC[C@H]1CN(c2ccc(N3CCOCC3)c(F)c2)C(=O)O1,inactive,,,,inactive,inactive,,inactive,inactive,inactive,,inactive,inactive,,inactive,
CCCS(=O)c1ccc2nc(NC(=O)OC)[nH]c2c1 (configuration not stated),inactive,,,,inactive,26.6 µM (active) and 23.5 µM (active),29.6 µM (active),7.5 µM (active) and 18.7 µM (active),,13.3 µM (active),,inactive,16.8 µM (active),,,
